Measurements reported in PubChem BioAssay (NCATS).
Inconclusive results are not listed. A call without a number means that no potency is given here. Active and inactive are the calls of the source. Calls come from the whole dose curve; as a rule, active = well fitted curve in the direction sought with a large enough effect; inconclusive = small, poorly fitted or top-dose-only effect, or another doubt; inactive = no such curve, though single readings can be large; an effect the other way counts as inactive or inconclusive.

Target: ATP-dependent DNA helicase Q1 (Homo sapiens) (UniProt P46063)
Sequence (P46063 whole entry, looked up): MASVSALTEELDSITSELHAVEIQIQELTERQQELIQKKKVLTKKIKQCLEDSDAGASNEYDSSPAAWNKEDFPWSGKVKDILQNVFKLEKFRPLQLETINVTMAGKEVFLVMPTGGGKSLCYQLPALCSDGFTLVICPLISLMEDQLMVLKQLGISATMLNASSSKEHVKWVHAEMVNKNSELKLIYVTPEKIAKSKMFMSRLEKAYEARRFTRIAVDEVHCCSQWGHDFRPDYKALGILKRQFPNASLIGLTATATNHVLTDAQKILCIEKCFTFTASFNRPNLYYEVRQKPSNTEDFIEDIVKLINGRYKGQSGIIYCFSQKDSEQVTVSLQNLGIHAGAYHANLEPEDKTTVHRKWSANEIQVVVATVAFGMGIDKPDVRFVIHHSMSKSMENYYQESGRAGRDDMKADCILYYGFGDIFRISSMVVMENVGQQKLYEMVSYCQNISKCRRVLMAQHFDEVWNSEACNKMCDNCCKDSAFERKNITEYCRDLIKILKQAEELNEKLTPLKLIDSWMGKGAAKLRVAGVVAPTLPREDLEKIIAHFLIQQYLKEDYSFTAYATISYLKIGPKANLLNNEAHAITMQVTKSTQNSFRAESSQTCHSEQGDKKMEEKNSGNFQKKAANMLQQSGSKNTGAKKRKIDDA
Experiment: qHTS Validation Assay for Inhibitors of RecQ-Like Dna Helicase 1 (RECQ1) (AID 2353)
Conditions: recombinant RECQ1 helicase DNA unwinding assay; series mostly up to 25.6 µM
Summary of the method: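 50 nM RECQ1T1 preincubated 15 min with compound in Tris pH 8.0 buffer with MgCl2, DTT, Tween-20 and 2.5 ug/ml poly(dI-dC); started with 200 nM TAMRA/BHQ-2 forked duplex and 2 mM ATP. Unwinding read as fluorescence (525/598 nm), two reads 2 h apart.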
In the case of `COc1ccccc1N1CCN(CCCCNS(=O)(=O)c2cccc3c(N(C)C)cccc23)CC1`, the Potency is reported as “inactive”.
With `O=C1NC(O)=NC1(c1ccccc1)c1ccccc1` the Potency was “inactive”.
In the case of `CN=c1nc(-c2ccccc2)n(-c2ccccc2)s1`, the Potency is reported as “inactive”.
In the case of `CC(C)NC[C@H](O)COc1cccc2[nH]ccc12`, the Potency is reported as “inactive”.
In the case of `Cc1ccccc1CNc1ncnc2c1ncn2C1OC(CO)C(O)C1O` (centres undefined), the Potency is reported as “inactive”.
For `O=c1[nH]c2cc(Cl)c(Cl)cc2[nH]c1=O`, the Potency was “inactive”.
For `Fc1cccc(/C=N/N=C/c2cccc(F)c2)c1`, the Potency was “inactive”.
With `O=C(/C=C/c1ccc(O)cc1)c1ccc(O)cc1O` the Potency was “inactive”.
For `CN(C)C(N)=NCCC[C@H](N)C(=O)O`, the Potency was “inactive”.
With `CC(C)Cc1ccc([C@H](C)C(=O)O)cc1` the Potency was “inactive”.
With `Ic1ccc(N2CCN(Cc3c[nH]c4ncccc34)CC2)cc1` the Potency was “inactive”.
For `CC12C(=O)OC(=O)C1(C)C1CCC2O1` (centres undefined), the Potency was “inactive”.
For `Cc1cc(NC(=O)Nc2ccc3c(ccn3C)c2)sn1`, the Potency was “inactive”.
In the case of `CCN1/C(=C/C(C)=O)Sc2ccc(OC)cc21`, the Potency is reported as “inactive”.
In the case of `CN1CCc2ccccc2Cc2[nH]c3ccccc3c2CC1`, the Potency is reported as “inactive”.
In the case of `COC1=C(OC)C(=O)c2ccccc2C1=O`, the Potency is reported as “inactive”.
In the case of `N.N.O=C(O)C1(C(=O)O)CCC1.[Pt]`, the Potency is reported as “inactive”.
For `CN1CCc2cc(O)c(O)cc2C(c2ccccc2)C1` (centres undefined), the Potency was “inactive”.
With `Oc1cc(O)cc(/C=C/c2ccc(O)c(O)c2)c1` the Potency was “inactive”.
With `COc1ccc(NC(=O)/C=C/c2ccc(Cl)cc2)cc1` the Potency was “inactive”.

Target: RecQ-like DNA helicase BLM (Homo sapiens) (UniProt P54132)
Sequence (P54132 whole entry, looked up): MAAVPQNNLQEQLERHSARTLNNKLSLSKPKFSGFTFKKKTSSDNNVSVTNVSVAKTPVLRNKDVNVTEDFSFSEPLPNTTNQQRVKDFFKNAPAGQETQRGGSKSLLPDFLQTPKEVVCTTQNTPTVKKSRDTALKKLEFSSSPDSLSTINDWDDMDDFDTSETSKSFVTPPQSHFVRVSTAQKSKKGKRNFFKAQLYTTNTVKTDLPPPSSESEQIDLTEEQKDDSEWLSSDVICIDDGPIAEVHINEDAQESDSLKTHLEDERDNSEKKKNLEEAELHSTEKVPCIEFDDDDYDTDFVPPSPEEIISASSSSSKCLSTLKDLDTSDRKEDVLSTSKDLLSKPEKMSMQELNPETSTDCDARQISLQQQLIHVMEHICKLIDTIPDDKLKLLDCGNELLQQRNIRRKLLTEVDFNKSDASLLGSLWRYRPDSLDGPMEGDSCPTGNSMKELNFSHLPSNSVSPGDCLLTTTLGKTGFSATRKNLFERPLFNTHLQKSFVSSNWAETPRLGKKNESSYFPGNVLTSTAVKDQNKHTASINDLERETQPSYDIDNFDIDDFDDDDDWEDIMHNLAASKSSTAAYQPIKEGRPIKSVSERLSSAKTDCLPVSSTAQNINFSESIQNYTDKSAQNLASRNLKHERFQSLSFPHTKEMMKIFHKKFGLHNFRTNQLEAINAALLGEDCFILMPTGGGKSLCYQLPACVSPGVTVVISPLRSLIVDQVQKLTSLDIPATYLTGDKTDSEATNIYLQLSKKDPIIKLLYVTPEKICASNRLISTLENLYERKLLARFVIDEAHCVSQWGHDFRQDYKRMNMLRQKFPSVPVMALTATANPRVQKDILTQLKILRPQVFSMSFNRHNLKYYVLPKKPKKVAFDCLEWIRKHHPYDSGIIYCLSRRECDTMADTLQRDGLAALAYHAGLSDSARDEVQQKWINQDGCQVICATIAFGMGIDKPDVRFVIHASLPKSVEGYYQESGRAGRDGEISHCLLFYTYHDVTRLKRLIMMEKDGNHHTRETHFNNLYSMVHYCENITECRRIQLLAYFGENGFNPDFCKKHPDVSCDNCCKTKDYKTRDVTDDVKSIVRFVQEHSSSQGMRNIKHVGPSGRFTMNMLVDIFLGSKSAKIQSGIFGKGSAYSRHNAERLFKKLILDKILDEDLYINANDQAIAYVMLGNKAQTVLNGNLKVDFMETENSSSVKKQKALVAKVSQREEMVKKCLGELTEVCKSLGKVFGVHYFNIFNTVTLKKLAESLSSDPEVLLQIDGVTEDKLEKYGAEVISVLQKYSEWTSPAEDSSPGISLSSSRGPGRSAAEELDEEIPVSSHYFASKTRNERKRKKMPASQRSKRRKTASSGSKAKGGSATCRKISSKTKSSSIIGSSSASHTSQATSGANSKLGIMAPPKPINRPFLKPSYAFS
Experiment: qHTS Validation Assay for Inhibitors of Bloom's syndrome helicase (BLM) (AID 2364); note: potency is the fitted concentration of half-maximal effect
Conditions: BLM helicase DNA unwinding, fluorescence, in vitro; series mostly up to 57.1 µM
Summary of the method: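 Forked 20-bp duplex substrate (200 nM, TAMRA/BHQ-2) plus 2 mM ATP added after 15 min compound preincubation with 50 nM enzyme, pH 8.0, poly(dI-dC) 2.5 ug/ml. Strand separation followed by fluorescence (525/598 nm) over 2 h, normalized to enzyme-free and DMSO controls.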
With `CC(C)NCC(O)COc1cccc2ccccc12` (centres undefined) the Potency was “inactive”.
For `O=C(Nc1cccc(C(=O)Nc2ccc(S(=O)(=O)O)c3cc(S(=O)(=O)O)cc(S(=O)(=O)O)c23)c1)Nc1cccc(C(=O)Nc2ccc(S(=O)(=O)O)c3cc(S(=O)(=O)O)cc(S(=O)(=O)O)c23)c1`, the Potency was “inactive”.
With `COc1cccc(OC)c1OCCNCC1COc2ccccc2O1` (centres undefined) the Potency was “inactive”.
With `COc1ccc(/C=C/C(=O)Nc2ccccc2C(=O)O)cc1OC` the Potency was “inactive”.
With `CCCCN1CCC(n2c(=O)[nH]c3ccccc32)CC1` the Potency was “inactive”.
In the case of `COc1ccccc1CNCCCCCCNCCCCCCCCNCCCCCCNCc1ccccc1OC`, the Potency is reported as 17.8 µM (active).
With `c1cnc2c(c1)ccc1cccnc12` the Potency was “inactive”.

Tested on: not listed separately
Experiment: Cytometric Cell-Based qHTS for Inhibitors of the mTORC1 Signaling Pathway in MEF (Tsc2-/-, p53-/-) Cells (AID 2660);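 note: Tsc2 and p53 null MEFs carrying empty vector with compound for 24 h; percent of cells above a phospho-rpS6 to PI ratio cutoff in each well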
Conditions: mTORC1 pathway cytometry; series mostly up to 38.3 µM
Summary of the method: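 Percent of cells positive for normalized phospho-S6 staining is reported, with the cutoff set from rapamycin (7.5 nM) versus DMSO wells. Tsc2-/-, p53-/- MEFs received compound for 24 hrs.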
For `CC(C)NCC(O)COc1cccc2ccccc12` (centres undefined), the outcome was “inactive”.
For `COc1ccccc1N1CCN(CCCCNS(=O)(=O)c2cccc3c(N(C)C)cccc23)CC1`, the outcome was “inactive”.
In the case of `O=C1NC(O)=NC1(c1ccccc1)c1ccccc1`, the outcome is reported as “inactive”.
In the case of `COc1cccc(OC)c1OCCNCC1COc2ccccc2O1` (centres undefined), the outcome is reported as “inactive”.
With `CC(C)NC[C@H](O)COc1cccc2[nH]ccc12` the outcome was “inactive”.
In the case of `Cc1ccccc1CNc1ncnc2c1ncn2C1OC(CO)C(O)C1O` (centres undefined), the outcome is reported as “inactive”.
In the case of `NC(CCCP(=O)(O)O)C(=O)O` (centres undefined), the outcome is reported as “inactive”.
In the case of `O=C(/C=C/c1ccc(O)cc1)c1ccc(O)cc1O`, the outcome is reported as “inactive”.
For `COc1ccc(/C=C/C(=O)Nc2ccccc2C(=O)O)cc1OC`, the outcome was “inactive”.
For `CN1CCc2cc(NC(=O)Nc3cccnc3)ccc21`, the outcome was “inactive”.
In the case of `CN(C)C(N)=NCCC[C@H](N)C(=O)O`, the outcome is reported as “inactive”.
In the case of `O=C(O)CCCC[C@@H]1CCSS1`, the outcome is reported as “inactive”.
In the case of `O=C(O)/C=C/C(O)c1ccc(Cl)cc1` (centres undefined), the outcome is reported as “inactive”.
For `CC(C)Cc1ccc([C@H](C)C(=O)O)cc1`, the outcome was “inactive”.
For `CCCCN1CCC(n2c(=O)[nH]c3ccccc32)CC1`, the outcome was “inactive”.
In the case of `CC(C)(C)c1ccc(S(=O)(=O)/C=C/C#N)cc1`, the outcome is reported as “inactive”.
In the case of `Cc1cc(NC(=O)Nc2ccc3c(ccn3C)c2)sn1`, the outcome is reported as “inactive”.
In the case of `CN1CCc2ccccc2Cc2[nH]c3ccccc3c2CC1`, the outcome is reported as “inactive”.
With `CN1CCc2cc(O)c(O)cc2C(c2ccccc2)C1` (centres undefined) the outcome was “inactive”.
In the case of `O=C(O)[C@@H]1C[C@H](C(=O)O)N1`, the outcome is reported as “inactive”.
In the case of `CCCN(CC1CC1)c1nc(C)nc(Nc2c(Cl)cc(Cl)cc2Cl)c1Cl`, the outcome is reported as “inactive”.
For `COc1ccc(NC(=O)/C=C/c2ccc(Cl)cc2)cc1`, the outcome was “inactive”.
